Inconclusive results are not listed. Calls of active or inactive are those of the source. Calls come from the whole dose curve; as a rule, active = well fitted curve in the direction sought with a large enough effect in the repeat runs; inconclusive = weak or mixed curves; inactive = no such curve, though single readings can be large; an effect the other way counts as inactive or inconclusive.
Legend:
[1] = A CellTox Green Cytotoxicity Assay to monitor cytotoxicity in HEK293 cells - 40 hour (AID 1224871); note: nearly all actives have a fitted effect of over 45% in size
In short: (§1)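 Cells (HEK293, 600/well) and dye reagent are dispensed together. After 5 h at 37 C, 23 nL compound is pinned in. Plates stay at 37 C for 40 h with fluorescence read at 0h, 8h, 16h, 24h, 32h and 40h.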

[2] = qHTS RealTime-Glo MT Cell Viability Assay in HEK293 cells - 16 hour (AID 1224872); note: nearly all actives have a fitted effect of over 50% in size; note: potency is the fitted concentration of half-maximal effect
In short: (§2)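 Quantitative high-throughput screen of the Tox21 10K library in HEK293: cells and RealTime-Glo reagents plated together, compound added at 5 h, luminescence monitored through 40 h at 37 C.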

[3] = qHTS RealTime-Glo MT Cell Viability Assay in HepG2 cells - 8 hour (AID 1224873); note: nearly all actives have a fitted effect of over 55% in size
In short: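 HepG2 cells mixed with RealTime-Glo MT reagents (NanoLuc plus cell-permeant prosubstrate) were seeded at 600 cells/well, incubated 5 h at 37 C/5% CO2, then pinned with compounds in DMSO; nonlytic luminescence tracked viability during 40 h treatment.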

[4] = qHTS RealTime-Glo MT Cell Viability Assay in HEK293 cells - 40 hour (AID 1224874); conditions: RealTime-Glo luminescence; max response: hits give low values; note: nearly all actives have a fitted effect of over 50% in size; note: potency is the fitted concentration of half-maximal effect
In short: (§3)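 Real-time viability in HEK293: signal arises when living cells convert a prosubstrate for NanoLuc in the medium, so luminescence tracks viable cell number. Compound (23 nL, DMSO) added 5 h post-seeding; kinetic reads at 0–40 h, 37 C.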

[5] = A CellTox Green Cytotoxicity Assay to monitor cytotoxicity in HEK293 cells - 24 hour (AID 1224875); note: series mostly up to about 77 µM; nearly all actives have a fitted effect of over 45% in size
In short: as §1

[6] = A CellTox Green Cytotoxicity Assay to monitor cytotoxicity in HepG2 cells - 16 hour (AID 1224876); note: nearly all actives have a fitted effect of over 45% in size
In short: (§4)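 Cells and non-lytic dye reagent are dispensed together (600 HepG2 cells/well) and incubated 5 h before DMSO compound transfer. Kinetic fluorescence is then recorded in the same wells during 40 h at 37 C.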

[7] = qHTS RealTime-Glo MT Cell Viability Assay in HepG2 cells - 32 hour (AID 1224877); note: nearly all actives have a fitted effect of over 55% in size
In short: (§5)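 Compound treatment began 5 h after plating HepG2 cells (600/well) with NanoLuc luciferase and prosubstrate. Plates stayed at 37 C for 40 h; luminescence was captured at six time points, 0 h through 40 h.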

[8] = A CellTox Green Cytotoxicity Assay to monitor cytotoxicity in HepG2 cells - 24 hour (AID 1224878); note: nearly all actives have a fitted effect of over 45% in size
In short: as §4

[9] = A CellTox Green Cytotoxicity Assay to monitor cytotoxicity in HepG2 cells - 40 hour (AID 1224879); note: nearly all actives have a fitted effect of over 40% in size
In short: as §4

[10] = qHTS RealTime-Glo MT Cell Viability Assay in HEK293 cells - 0 hour (AID 1224880)
In short: as §3

[11] = A CellTox Green Cytotoxicity Assay to monitor cytotoxicity in HEK293 cells - 32 hour (AID 1224881); note: nearly all actives have a fitted effect of over 40% in size
In short: as §1

[12] = A CellTox Green Cytotoxicity Assay to monitor cytotoxicity in HepG2 cells - 0 hour (AID 1224882); note: nearly all actives have a fitted effect of over 35% in size
In short: as §4

[13] = A CellTox Green Cytotoxicity Assay to monitor cytotoxicity in HepG2 cells - 32 hour (AID 1224883); note: nearly all actives have a fitted effect of over 50% in size
In short: as §4

[14] = A CellTox Green Cytotoxicity Assay to monitor cytotoxicity in HEK293 cells - 8 hour (AID 1224884); note: nearly all actives have a fitted effect of over 35% in size
In short: as §1

[15] = qHTS RealTime-Glo MT Cell Viability Assay in HepG2 cells - 16 hour (AID 1224885); note: nearly all actives have a fitted effect of over 50% in size
In short: as §5

[16] = qHTS RealTime-Glo MT Cell Viability Assay in HEK293 cells - 8 hour (AID 1224887)
In short: as §3

[17] = A CellTox Green Cytotoxicity Assay to monitor cytotoxicity in HEK293 cells - 16 hour (AID 1224888); note: nearly all actives have a fitted effect of over 35% in size
In short: as §1

[18] = qHTS RealTime-Glo MT Cell Viability Assay in HepG2 cells - 0 hour (AID 1224889); note: nearly all actives have a fitted effect of over 50% in size
In short: as §5

[19] = A CellTox Green Cytotoxicity Assay to monitor cytotoxicity in HepG2 cells - 8 hour (AID 1224890); note: nearly all actives have a fitted effect of over 45% in size
In short: as §4

[20] = qHTS RealTime-Glo MT Cell Viability Assay in HEK293 cells - 24 hour (AID 1224886); note: nearly all actives have a fitted effect of over 50% in size; note: potency is the fitted concentration of half-maximal effect
In short: as §2
% is set by controls: 0 for no effect and ±100 for the full control effect.

COc1ccc(CCN(C)CCCN2CCc3cc(OC)c(OC)cc3CC2=O)cc1OC
inactive: Potency [1] | Potency [2] | Potency [3] | max response [4] 9.42% | Potency [5] | Potency [6] | Potency [7] | Potency [8] | Potency [9] | Potency [10] | Potency [11] | Potency [12] | Potency [13] | Potency [14] | Potency [15] | Potency [16] | Potency [17] | Potency [18] | Potency [19]

C[C@@H]1C[C@H]2[C@@H]3CCC4=CC(=O)C=C[C@]4(C)[C@@]3(F)[C@@H](O)C[C@]2(C)[C@@]1(O)C(=O)COP(=O)(O)O
inactive: Potency [1] | Potency [2] | Potency [3] | max response [4] -21.2% | Potency [5] | Potency [6] | Potency [7] | Potency [8] | Potency [9] | Potency [10] | Potency [11] | Potency [12] | Potency [13] | Potency [14] | Potency [15] | Potency [20] | Potency [16] | Potency [19]

Cc1cccc2sc(N)nc12
inactive: Potency [1] | Potency [2] | Potency [3] | max response [4] 25.1% | Potency [5] | Potency [6] | Potency [7] | Potency [8] | Potency [9] | Potency [10] | Potency [11] | Potency [12] | Potency [13] | Potency [14] | Potency [15] | Potency [16] | Potency [18] | Potency [19]

O=c1[nH][nH]c(=O)c2cc([N+](=O)[O-])ccc12
inactive: Potency [1] | Potency [2] | Potency [3] | max response [4] -11.6% | Potency [5] | Potency [6] | Potency [7] | Potency [8] | Potency [9] | Potency [10] | Potency [11] | Potency [12] | Potency [13] | Potency [14] | Potency [15] | Potency [20] | Potency [16] | Potency [19]

Cc1ccc(Cl)cc1N
inactive: Potency [1] | Potency [2] | Potency [3] | max response [4] 4.39% | Potency [5] | Potency [6] | Potency [7] | Potency [8] | Potency [9] | Potency [10] | Potency [11] | Potency [12] | Potency [13] | Potency [14] | Potency [15] | Potency [20] | Potency [16] | Potency [19]

CC(=O)OCC(=O)[C@@]1(OC(C)=O)[C@@H](C)C[C@H]2[C@@H]3C[C@H](F)C4=CC(=O)C=C[C@]4(C)[C@@]3(F)[C@@H](O)C[C@@]21C
inactive: Potency [1] | Potency [2] | Potency [3] | max response [4] -24.6% | Potency [5] | Potency [6] | Potency [7] | Potency [8] | Potency [9] | Potency [11] | Potency [12] | Potency [13] | Potency [14] | Potency [15] | Potency [16] | Potency [19]

O=C1CC[C@@H](C(=O)O)N1
inactive: Potency [1] | Potency [2] | Potency [3] | max response [4] 0.932% | Potency [5] | Potency [6] | Potency [7] | Potency [8] | Potency [9] | Potency [10] | Potency [11] | Potency [12] | Potency [13] | Potency [14] | Potency [15] | Potency [20] | Potency [16] | Potency [18] | Potency [19]

COC(OC)OC
inactive: Potency [1] | Potency [2] | Potency [3] | max response [4] 11.5% | Potency [5] | Potency [6] | Potency [7] | Potency [8] | Potency [9] | Potency [10] | Potency [11] | Potency [12] | Potency [13] | Potency [14] | Potency [15] | Potency [20] | Potency [16] | Potency [18]

O=C(O)c1ccc(O)cc1O
inactive: Potency [1] | Potency [2] | Potency [3] | max response [4] -2.47% | Potency [5] | Potency [6] | Potency [7] | Potency [8] | Potency [9] | Potency [10] | Potency [11] | Potency [12] | Potency [13] | Potency [14] | Potency [15] | Potency [20] | Potency [16] | Potency [19]

CCCCCCCCCCCCCCCCCC(=O)OCC(CC)CCCC (configuration not stated)
inactive: Potency [1] | Potency [2] | Potency [3] | max response [4] 2.92% | Potency [5] | Potency [6] | Potency [7] | Potency [8] | Potency [9] | Potency [10] | Potency [11] | Potency [12] | Potency [13] | Potency [14] | Potency [15] | Potency [20] | Potency [16] | Potency [18] | Potency [19]

C1CCCCC1
inactive: Potency [1] | Potency [2] | Potency [3] | max response [4] 1.11% | Potency [5] | Potency [6] | Potency [8] | Potency [9] | Potency [10] | Potency [11] | Potency [12] | Potency [13] | Potency [14] | Potency [15] | Potency [20] | Potency [16] | Potency [17] | Potency [18]

C1=CCC2CC=CC2C1 (configuration not stated)
inactive: Potency [1] | Potency [2] | Potency [3] | max response [4] 16.8% | Potency [5] | Potency [6] | Potency [7] | Potency [8] | Potency [9] | Potency [10] | Potency [11] | Potency [12] | Potency [13] | Potency [14] | Potency [15] | Potency [20] | Potency [16] | Potency [19]

O=C(NC(Cc1cc(=O)[nH]c2ccccc12)C(=O)O)c1ccc(Cl)cc1 (configuration not stated)
inactive: Potency [1] | Potency [2] | Potency [3] | max response [4] 3.38% | Potency [5] | Potency [6] | Potency [7] | Potency [8] | Potency [9] | Potency [10] | Potency [11] | Potency [12] | Potency [13] | Potency [14] | Potency [15] | Potency [16] | Potency [17] | Potency [18]

CC(C)C(O)C(C)(C)CO (configuration not stated)
inactive: Potency [1] | Potency [3] | Potency [5] | Potency [6] | Potency [7] | Potency [8] | Potency [9] | Potency [10] | Potency [11] | Potency [12] | Potency [13] | Potency [14] | Potency [15] | Potency [17] | Potency [18] | Potency [19]
active: Potency [2] 899 nM | Potency [4] 899 nM | Potency [20] 801 nM

CC(=O)C(C)=O
inactive: Potency [1] | Potency [2] | Potency [3] | max response [4] 13.9% | Potency [5] | Potency [6] | Potency [7] | Potency [8] | Potency [10] | Potency [11] | Potency [12] | Potency [14] | Potency [15] | Potency [20] | Potency [16] | Potency [17] | Potency [18] | Potency [19]
